# FMDV antiviral – foot and mouth disease virus antiviral activity. FMDV antiviral cell-based qHTS. Potency, µM (top dose mostly 57.9 µM), for the others: at the highest dose activity change, negative = inhibition, most hits filed as inhibitors. 1.2% of 410,000 active; calls by dose curve; tested in HEK293T cells; note: read-out not given here; potency is the fitted concentration of half-maximal effect; nearly all actives have a fitted effect of over 45% in size
# HCMV inh – inhibitors of human cytomegalovirus; HFF cells, HCMV-luciferase reporter, 72 h; hits give low values; activity change, negative = inhibition, % at 57.5 µM; 4.5% of 410,000 active; AID 1259415; in the data active = activity change below about -60%; inconclusive = no clear call, values can overlap the other calls; inactive = above about -39%
#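 Screen run at 2 compound doses on HFFs infected with reporter HCMV, MOI 1 PFU/cell. Luciferase activity from cell lysates at 72 h post infection gave inhibition relative to buffer-only and Salinomycin wells.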
# Giardia FBPA inh-1 – blocks Giardia fructose-bisphosphate aldolase activity. 0.71% of 290,000 active. Potency, µM (doses to about 59.6 µM), inactives show at the top dose activity, negative = inhibition, actives largely listed as inhibitors. purified Giardia FBPA; note: potency is the fitted concentration of half-maximal effect; nearly all actives have a fitted effect of over 55% in size
# Target sequence (A8B2U2 whole entry, looked up): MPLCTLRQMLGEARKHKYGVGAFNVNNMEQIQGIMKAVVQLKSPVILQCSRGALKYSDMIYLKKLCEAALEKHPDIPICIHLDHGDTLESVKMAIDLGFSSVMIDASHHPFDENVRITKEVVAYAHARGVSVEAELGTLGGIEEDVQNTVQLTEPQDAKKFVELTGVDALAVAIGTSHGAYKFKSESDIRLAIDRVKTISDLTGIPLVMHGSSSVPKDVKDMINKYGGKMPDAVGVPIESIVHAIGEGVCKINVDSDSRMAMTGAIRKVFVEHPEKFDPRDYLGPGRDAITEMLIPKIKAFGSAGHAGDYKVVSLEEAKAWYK
#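 Giardia FBPA (40 nM reagent) was preincubated 10 min at RT with compound (up to 57.5 uM final), then substrate plus GAPDH/TPI/NAD/arsenate coupling system with diaphorase/resazurin was added; resorufin fluorescence (525/598 nm) was read after 20 min.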
# HCV inhibitor – blocks hepatitis C virus; Potency, µM (top dose mostly 41.8 µM), inactives show at the top dose activity change, negative = inhibition, most hits filed as inhibitors; 3.4% of 340,000 active; Huh7.5.1 HCVcc-Cre infection, luciferase reporter, 44 h; note: potency is the fitted concentration of half-maximal effect
#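 Whole-lifecycle infectious HCVcc-Cre system; cells 1,000/well, compound then virus (~0.5 moi) added 4 h after plating, 44 h culture. Luciferase read 15 sec following 15 min substrate incubation, room temp.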
# Marburg entry inh – blocks Marburg virus binding to or entry into cells; Marburg virus pseudotyped entry inhibition, cell reporter; Potency, µM (titrated, usually from 37.8 µM), for inactives: at the highest dose activity change, negative = inhibition, hits mostly inhibitors; 1.8% of 300,000 active; AID 540276; calls by dose curve; tested in HEK293 cells; note: potency is the fitted concentration of half-maximal effect
# Lassa entry inh – inhibitors of Lassa virus binding or cell entry; 1.2% of 300,000 active; AID 540256; Lassa virus pseudotype entry inhibition, cell reporter; Potency, µM (series often up to 37.9 µM), for inactives: at the highest dose activity change, negative = inhibition, hits mostly inhibitors; calls by dose curve; tested in HEK293 cells; note: potency is the fitted concentration of half-maximal effect; nearly all actives have a fitted effect of over 50% in size
# Giardia growth – Giardia lamblia growth inhibition | shares compounds with Giardia FBPA inh-1 | Potency, µM (highest dose often 57.5 µM), for inactives: at the top dose activity change, negative = inhibition, actives largely listed as inhibitors | 5% of 1,500 active | Giardia lamblia trophozoite growth inhibition;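 note: potency is the fitted concentration of half-maximal effect; trophozoites exposed to compound for 48 h at 37 °C; nearly all actives have a fitted effect of over 70% in size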
# Mammal cell tox – toxic to mammalian cells in Giardia aldolase counter-screen | Potency, µM (series often up to 57.5 µM), inactives show top-dose viability change, negative = toxicity, actives largely listed as inhibitors | shares compounds with Giardia FBPA inh-1 | 4% of 1,500 active | mammalian cell viability counter-screen, qHTS;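 note: Chinese hamster ovary cells used as mammalian cytotoxicity surrogate; viability measured as cellular ATP by luminescence; potency is the fitted concentration of half-maximal effect; compound exposure lasted 48 h before reading; nearly all actives have a fitted effect of over 60% in size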
# Giardia FBPA inh-2 – confirmation of Giardia fructose-bisphosphate aldolase inhibitors; purified Giardia aldolase enzyme activity, qHTS; 5% of 1,500 active; AID 2787; shares compounds with Giardia FBPA inh-1; Potency, µM (highest dose often 57.5 µM), inactives show top-dose activity change, negative = inhibition, usual class: inhibitors; note: potency is the fitted concentration of half-maximal effect; nearly all actives have a fitted effect of over 45% in size
# Rabbit aldolase – blocks rabbit muscle aldolase in Giardia aldolase selectivity test | shares compounds with Giardia FBPA inh-1 | Rabbit muscle FBPA enzyme inhibition, selectivity counter-screen | Potency, µM (series often up to 57.5 µM), for inactives: at the highest dose activity, negative = inhibition, hits mostly inhibitors | 4% of 1,500 active; note: potency is the fitted concentration of half-maximal effect; nearly all actives have a fitted effect of over 60% in size
# Target sequence (P00883 whole entry, looked up): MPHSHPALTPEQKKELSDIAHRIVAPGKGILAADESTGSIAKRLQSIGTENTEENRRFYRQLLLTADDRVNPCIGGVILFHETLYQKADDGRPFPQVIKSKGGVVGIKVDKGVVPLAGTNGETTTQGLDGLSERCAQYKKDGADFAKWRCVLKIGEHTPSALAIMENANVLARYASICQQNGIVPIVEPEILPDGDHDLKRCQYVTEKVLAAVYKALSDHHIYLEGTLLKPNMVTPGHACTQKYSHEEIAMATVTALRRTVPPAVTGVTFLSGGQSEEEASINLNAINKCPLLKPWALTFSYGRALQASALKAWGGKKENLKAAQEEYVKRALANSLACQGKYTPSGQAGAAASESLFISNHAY
# GAPDH counter – counter-screen for Giardia aldolase inhibitors: GAPDH coupling enzyme | 6% of 1,500 active | GAPDH coupling enzyme counterscreen, biochemical, qHTS | AID 2795 | shares compounds with Giardia FBPA inh-1 | Potency, µM (doses to about 57.5 µM), for the others: top-dose activity change, negative = inhibition, hits mostly inhibitors; note: potency is the fitted concentration of half-maximal effect; nearly all actives have a fitted effect of over 55% in size
# * = called active by the depositor; ? = inconclusive; nt = no result given; [ ] = another dose, or the depositor's remark. In the library only some 8.3% were active in any assay of this set; here they are far more common. Unless noted, calls come from the whole dose curve; as a rule, active = well fitted curve in the direction sought with a large enough effect; inconclusive = small, poorly fitted or top-dose-only effect, or another doubt; inactive = no such curve, though single readings can be large; an effect the other way counts as inactive or inconclusive. % is set by controls: 0 for no effect and ±100 for the full control effect.
SMILES,FMDV antiviral,HCMV inh,Giardia FBPA inh-1,HCV inhibitor,Marburg entry inh,Lassa entry inh,Giardia growth,Mammal cell tox,Giardia FBPA inh-2,Rabbit aldolase,GAPDH counter
O=C(Cn1c(=O)nc(-c2ccccc2F)c2cc(Cl)ccc21)NCCCc1ccccc1,-27%,0,nt,nt,?,?,nt,nt,nt,nt,nt
N[C@H](CS)C(=O)O,-5%,nt,nt,nt,nt,nt,nt,nt,nt,nt,nt
Nc1nc(=S)c2[nH]cnc2[nH]1,-10%,-86*,3.2µM*,1.3µM*,nt,nt,2%[38.3 µM],7.1µM*,-12%,-12%,-5%
Cc1c(/C(O)=C2/C(=O)C(=O)N(Cc3cccnc3)C2c2ccccn2)cnn1-c1ccccc1 (centres undefined),4µM*,-76*,0%,-1%,?,-13%,nt,nt,nt,nt,nt
O=C(Cc1ccccc1)Nc1nccs1,2%,0,4%,-6%,nt,nt,nt,nt,nt,nt,nt
O=C(NC(=S)N1C[C@H]2C[C@H](C1)c1cccc(=O)n1C2)c1ccc(Cl)cc1,-5%,17,?,8%,nt,nt,nt,nt,nt,nt,nt
COc1ccc(NC(C)=O)cc1NC(C)c1nc2sc(C)c(C)c2c(=O)[nH]1 (centres undefined),-19%,11,8.9µM*,-4%,1%[46.1 µM],-2%,-3%[10.4 µM],-2%,?,?,?
Cc1oc(CSCCSCc2cc(C(=O)O)c(C)o2)cc1C(=O)O,-1%,24,14µM*,18%,nt,nt,61%,9%,-1%,-7%,11%
CCC(=O)Nc1ccccc1-c1nc2ccccc2n(CC(=O)c2ccc(Cl)cc2)c1=O,-18%,73,nt,nt,2%[46.1 µM],-9%[46.1 µM],nt,nt,nt,nt,nt
Cc1ccc(C)c(N2CCN(c3ncnc4c3cnn4-c3ccccc3)CC2)c1,?,-30,3%,10%,-4%,nt,nt,nt,nt,nt,nt
COC(=O)C1=C(O)/C(=C\c2cc(C)n(-c3ccccc3F)c2C)N=C1C,17%,-9,13µM*,?,3%[46.1 µM],3%[46.1 µM],-14%,-2%,-18%,-22%,-26%
CNC(=S)N/N=C/c1ccc(-c2ccc(C(=O)O)cc2)o1,-23%,-16,18µM*,12%,nt,nt,-10%[10.4 µM],-7%,-6%,-9%,-6%
COc1ccccc1OCC#CCNC1CCCCC1C (centres undefined),-11%,8,1.6µM*,15%,-19%,28%,22%[38.3 µM],12%,2%,17%,3%
Cn1c(CCNC(=O)C2CC23CCN(C(=O)C2=CCCC2)CC3)nc2ccccc21 (centres undefined),-1%,nt,nt,nt,nt,nt,nt,nt,nt,nt,nt
Fc1cccc(-c2cc3cnc(Nc4ccc(C(F)(F)F)cc4)cc3[nH]2)c1,nt,-7,nt,nt,nt,nt,nt,nt,nt,nt,nt
O=C1/C(=C\c2ccco2)CCC/C1=C\c1ccco1,10%,?,16µM*,?,?,?,14%,?,-4%,5%,-3%
CC12CC[C@@](C(=O)O)(C(=O)C1=O)C2(C)C,-3%,nt,-2%,nt,nt,nt,nt,nt,nt,nt,nt
COc1ccc(CCN2C(=O)CSC2=S)cc1OC,7%,-101*,7%,-1%,?,?,nt,nt,nt,nt,nt
C=CCSC1=N/C(=C\C=C\c2ccco2)C(=O)S1,24%,-13,6.3µM*,-2%,-11%,-24%,16%,14%,-10%,11%,1%
C/C(CCN1CCc2nc(-c3ccccc3)c(-c3ccccc3)cc2C1)=N\O[C@@H](C)CN1CCCc2nc(C)c(C)cc21,nt,nt,-1%[12.9 µM],nt,nt,nt,nt,nt,nt,nt,nt
O=C(Nc1ccc(F)cc1F)c1cc(=O)n(-c2ccccc2)c(=O)[nH]1,3%,-10,7.9µM*,10%,nt,nt,27%,-11%,-7%,4%,-2%
Cc1[nH]c(-c2ccc3c(c2)OCO3)nc1C(=O)O,7%,20,-26%,4%,nt,nt,nt,nt,nt,nt,nt
Cc1oc2ccc(O)c(CN3CCOCC3)c2c1C(=O)Nc1ccc(C(C)C)cc1,-14%,28,nt,nt,?,?,nt,nt,nt,nt,nt
O=C(NC1CCCC1)c1cccnc1N1CCCCCC1,nt,45,3%,8%,7%,-7%,nt,nt,nt,nt,nt
COc1ccc(C(=O)NC(=S)N2CCNC(=O)C2)cc1Br,-14%,-3,18µM*,8%,nt,nt,85%,3%,4%,1%,16%
SMILES,FMDV antiviral,HCMV inh,Giardia FBPA inh-1,HCV inhibitor,Marburg entry inh,Lassa entry inh,Giardia growth,Mammal cell tox,Giardia FBPA inh-2,Rabbit aldolase,GAPDH counter
Cc1[nH]n(-c2ccccc2)c(=O)c1N=Nc1cccc([N+](=O)[O-])c1,-7%,191,8.9µM*,12%,?,13%[46.1 µM],-37%[38.3 µM],5%,5%,9%,-3%
COc1ccccc1N1CCN(C(=O)CN2C(=O)COc3ccc(S(=O)(=O)N4CCOCC4)cc32)CC1,11%,0,nt,nt,5%[46.1 µM],1%[46.1 µM],nt,nt,nt,nt,nt
C=CCc1cc(Cl)ccc1OCCN1CC(C)OC(C)C1 (centres undefined),?,-22,18µM*,5%,2%[46.1 µM],10%,-19%,-7%,-6%,-2%,0%
N#CCCN(CCC#N)S(=O)(=O)c1ccc(C(=O)Nc2nnc(C3=COCCO3)o2)cc1,2%,1,16µM*,-4%,nt,nt,?,15%,5%,16%,2%
O=C(c1cccc(Cl)c1)N1CCN(CCCc2ccccc2)CC1,-11%,-5,13µM*,-2%,nt,nt,-9%,5%,0%,-2%,-12%
COc1ccc(S(=O)(=O)N2CCCCC2)cc1-n1cnnn1,-3%,-11,6%,18%,?,0%,nt,nt,nt,nt,nt
Cc1ccc(/C=C2/CNC/C(=C\c3ccc(C)cc3)C2=O)cc1,?,nt,-7%,nt,nt,nt,nt,nt,nt,nt,nt
COc1ccc(CCNC(=O)c2ccc(S(=O)(=O)N(C)c3ccccc3)cc2)cc1OC,?,15,-4%,?,-25%,?,nt,nt,nt,nt,nt
CCN1CCCC1Cn1c(-c2ccccc2)nc2c(N3CCOCC3)nc(C)nc21 (centres undefined),nt,nt,3%,nt,nt,nt,nt,nt,nt,nt,nt
CCOC(=O)CN(C)C(=O)c1cnn(-c2ncc3c(n2)-c2ccccc2CCC3)c1C,55%,nt,nt,nt,nt,nt,nt,nt,nt,nt,nt
